Laboratory results: PubChem BioAssay (NCI)
The panel holds about 83,000 compounds, 20% with a hit somewhere; the sample as a whole holds those more often.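 In brief: 96-well plates, 48 h treatment, single concentration, percent growth endpoint.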 Values without a mark were called inactive. Calls of active or inactive are those of the source. How the source made its calls: active means growth percent below 10; inactive means the rest.

These compounds were tested on UACC-257 melanoma (assay: NCI-60 one-dose screen, 48 h (100 = growth as untreated, 0 = no growth, -100 = all killed)). Conditions: 10 µM unless noted.
Compound `CC(=O)c1cc2c(N)c(C(=O)Nc3cccc4ccccc34)sc2nc1C` has a growth of 59.8%. For `O=c1ccccc(-c2ccc(Br)cc2)c1O`, the growth was 1.13% (active). `CC/C=C\C[C@H]1C/C=C2/C(=O)C=C[C@H]2C/C=C\CCCC(=O)O1` was tested, and the growth was 47.1%. `CCNc1ncnc2c1cnn2C1CCCO1` (stereo unspecified) was tested, and the growth was 99.6%. `C=C1C(=O)O[C@H]2[C@H]1CC/C(COC(=O)NCCc1ccc(OC)c(OC)c1)=C\CC[C@@]1(C)O[C@@H]21` gave a growth of 62.9%. For `O=C(Cc1ccc(/C=C/C(=O)c2ncc[nH]2)cc1)Nc1ccc(F)cc1`, the growth was 92.1%. `Clc1ccc2c(NCCCNc3nc(-n4ccnc4)nc4ccccc34)ccnc2c1` showed a growth of 94.2%. `CCc1nc(N)nc(N)c1C#CC(C)c1ccc(-c2ccncc2)cc1Cl` (stereo unspecified) was tested, and the growth was 31.9%. With `COc1ccc(SC2c3ccc(C)cc3Oc3nc(N)c(C#N)c(N)c32)cc1` (stereo unspecified) the growth was -74.8% (active). With `NC(=NC1C2CC3CC(C2)CC1C3)Nc1ccc(I)cc1` (stereo unspecified) the growth was 0.379% (active). `COc1cc(C(=O)/C=C/c2cccnc2Nc2ccc(Cl)cc2)cc(OC)c1OC` was tested, and the growth was -63.5% (active). `CCOc1ccc(-n2nc(C(=O)Nc3cc(OC)c(OC)c(OC)c3)nc2-c2cc(OC)c(OC)c(OC)c2)cc1` gave a growth of 93.1%. Work on `CC(=O)Oc1ccc(Cl)cc1CN(C(C)=O)C1CCCCC1` yielded a growth of 81.3%. `COc1cc(-c2nn(-c3ccc(Br)cc3)cc2C(=O)O)ccc1O` gave a growth of 107%. In the case of `COc1cc2nnc3c4cccnc4[nH]c3c2cc1OC`, the growth is reported as -33.4% (active). With `CCNC(=O)Oc1ccc(/C(=C(\C)c2ccc(Cl)cc2)c2ccc(OCCN(CC)CC)cc2)cc1` the growth was -54.9% (active). `CCc1nc(N)nc(N)c1C#CC(C)c1cc(-c2ccnc(C)c2)c2oc(C)nc2c1` (stereo unspecified) gave a growth of 30.9%. In the case of `CC1=C(O)C(=O)C(C(C#N)(C#N)C(C#N)C#N)C1` (stereo unspecified), the growth is reported as 105%. For `CN(C)c1ccc(NC(=O)c2ccc(/C=C/C(=O)c3ncc[nH]3)cc2)cc1`, the growth was 91.7%. With `CN(C)c1ccc(N=Nc2ccccn2)c(O)c1` the growth was -9.35% (active). For `O=C1C=CC(=O)N1c1ccc2c(c1)Cc1cc(F)ccc1-2`, the growth was 64.7%. `CCCCn1cnc2c(Sc3c([N+](=O)[O-])ncn3C)nc(N)nc21` gave a growth of 84.1%. For `Clc1ccc2c(NCCNc3nc(N4CCCCC4)nc4ccccc34)ccnc2c1`, the growth was -70.2% (active). In the case of `CCN1CCN(c2nc(NCCCNc3ccnc4cc(Cl)ccc34)c3ccccc3n2)CC1`, the growth is reported as -82.8% (active). In the case of `CCOC(=O)c1sc(Nc2ccc(Cl)cc2)nc1C`, the growth is reported as 7.95% (active). In the case of `CN1C(=O)C2(SCC(C(=O)NCc3ccccc3)N2C(=O)C2CCCCC2)c2ccccc21` (stereo unspecified), the growth is reported as 106%. In the case of `CSc1ccc(-c2ccccc(=O)c2O)cc1`, the growth is reported as -4.11% (active). `CC(=O)c1cc2c(N)c(C(=O)Nc3cccc(F)c3C)sc2nc1C` showed a growth of 74.5%. `COc1ccc2c(c1)C(=O)/C(=C/c1ccccn1)CC2` gave a growth of 81%. With `O=C(Cc1ccc(/C=C/C(=O)c2ncc[nH]2)cc1)Nc1ccccc1` the growth was 97.2%. For `COc1cccc2c1C(=O)c1c(O)c3c(c(O)c1C2=O)C[C@](O)(C(=O)CO)C[C@H]3O[C@@H]1C[C@@H](NC(=O)CCCN(C)C2(c3ccc(F)cc3)CC3CCC2C3)[C@H](O)[C@@H](C)O1` (stereo partly specified), the growth was -26.9% (active). With `COc1cccc2c1C(=O)c1c(O)c3c(c(O)c1C2=O)C[C@](O)(C(=O)CO)C[C@H]3O[C@@H]1C[C@@H](NC(=O)CCCCCN(C)C2(c3ccc(F)cc3)CC3CCC2C3)[C@H](O)[C@@H](C)O1` (stereo partly specified) the growth was 96.4%.

These compounds were tested on M14 melanoma in the same assay as above. Conditions: 10 µM unless noted.
`CN(C)C(=S)N=Nc1c(O)[nH]c2ccccc12` was tested, and the growth was -6.4% (active). For `NC(N)=N/N=C(/c1ccccc1)c1ccc(F)cc1`, the growth was -3.19% (active). In the case of `CC(=O)c1cc2c(N)c(C(=O)Nc3cccc4ccccc34)sc2nc1C`, the growth is reported as 3.93% (active). For `O=c1ccccc(-c2ccc(Br)cc2)c1O`, the growth was -10.8% (active). For `CCCCC(=O)OCC1OC(n2cnc3c(=S)nc[nH]c32)C(OC(=O)CCCC)C1OC(=O)CCCC` (stereo unspecified), the growth was 10.4%. With `CC/C=C\C[C@H]1C/C=C2/C(=O)C=C[C@H]2C/C=C\CCCC(=O)O1` the growth was 19.1%. `CCNc1ncnc2c1cnn2C1CCCO1` (stereo unspecified) was tested, and the growth was 104%. `C=C1C(=O)O[C@H]2[C@H]1CC/C(COC(=O)NCCc1ccc(OC)c(OC)c1)=C\CC[C@@]1(C)O[C@@H]21` showed a growth of 65.7%. For `O=C(Cc1ccc(/C=C/C(=O)c2ncc[nH]2)cc1)Nc1ccc(F)cc1`, the growth was 54.9%. In the case of `Clc1ccc2c(NCCCNc3nc(-n4ccnc4)nc4ccccc34)ccnc2c1`, the growth is reported as 95.1%. In the case of `CCc1nc(N)nc(N)c1C#CC(C)c1ccc(-c2ccncc2)cc1Cl` (stereo unspecified), the growth is reported as 1.01% (active). `Cc1cc2c3ccccc3ccc2[n+]2ccccc12` showed a growth of 68.2%. `COc1ccc(SC2c3ccc(C)cc3Oc3nc(N)c(C#N)c(N)c32)cc1` (stereo unspecified) was tested, and the growth was -76.5% (active). With `NC(=NC1C2CC3CC(C2)CC1C3)Nc1ccc(I)cc1` (stereo unspecified) the growth was 2.98% (active). For `CC(=O)OCCC/C(=C/c1cc2ccccc2c2ccccc12)[N+](=O)[O-]`, the growth was -69.9% (active). With `COc1cc(C(=O)/C=C/c2cccnc2Nc2ccc(Cl)cc2)cc(OC)c1OC` the growth was -47.4% (active). With `CCOc1ccc(-n2nc(C(=O)Nc3cc(OC)c(OC)c(OC)c3)nc2-c2cc(OC)c(OC)c(OC)c2)cc1` the growth was 91.5%. `CC(=O)Oc1ccc(Cl)cc1CN(C(C)=O)C1CCCCC1` showed a growth of 109%. With `COc1cc(-c2nn(-c3ccc(Br)cc3)cc2C(=O)O)ccc1O` the growth was 102%. Work on `COc1cc2nnc3c4cccnc4[nH]c3c2cc1OC` yielded a growth of 81.2%. For `CCNC(=O)Oc1ccc(/C(=C(\C)c2ccc(Cl)cc2)c2ccc(OCCN(CC)CC)cc2)cc1`, the growth was -63.3% (active). With `CCc1nc(N)nc(N)c1C#CC(C)c1cc(-c2ccnc(C)c2)c2oc(C)nc2c1` (stereo unspecified) the growth was -9.02% (active). `CC1=C(O)C(=O)C(C(C#N)(C#N)C(C#N)C#N)C1` (stereo unspecified) gave a growth of 101%. For `CN(C)c1ccc(NC(=O)c2ccc(/C=C/C(=O)c3ncc[nH]3)cc2)cc1`, the growth was 67.8%. For `CN(C)c1ccc(N=Nc2ccccn2)c(O)c1`, the growth was -2.06% (active). `O=C1C=CC(=O)N1c1ccc2c(c1)Cc1cc(F)ccc1-2` showed a growth of 107%. `CCCCn1cnc2c(Sc3c([N+](=O)[O-])ncn3C)nc(N)nc21` gave a growth of 102%. In the case of `NC(CSC(c1ccccc1)(c1ccccc1)c1ccc(Cl)cc1)C(=O)O` (stereo unspecified), the growth is reported as -24.2% (active). Compound `Oc1ccc(N=Cc2ccccc2O)cc1` has a growth of 94.2%. With `Clc1ccc2c(NCCNc3nc(N4CCCCC4)nc4ccccc34)ccnc2c1` the growth was -79.7% (active). With `CCN1CCN(c2nc(NCCCNc3ccnc4cc(Cl)ccc34)c3ccccc3n2)CC1` the growth was -87% (active). For `CCOC(=O)c1sc(Nc2ccc(Cl)cc2)nc1C`, the growth was 12.9%. With `CN1C(=O)C2(SCC(C(=O)NCc3ccccc3)N2C(=O)C2CCCCC2)c2ccccc21` (stereo unspecified) the growth was 87.3%. For `CSc1ccc(-c2ccccc(=O)c2O)cc1`, the growth was -6.35% (active). Compound `CC(=O)c1cc2c(N)c(C(=O)Nc3cccc(F)c3C)sc2nc1C` has a growth of 65.2%. Work on `COc1ccc2c(c1)C(=O)/C(=C/c1ccccn1)CC2` yielded a growth of 85.4%. Work on `O=C(Cc1ccc(/C=C/C(=O)c2ncc[nH]2)cc1)Nc1ccccc1` yielded a growth of 73.6%. For `COc1cccc2c1C(=O)c1c(O)c3c(c(O)c1C2=O)C[C@](O)(C(=O)CO)C[C@H]3O[C@@H]1C[C@@H](NC(=O)CCCN(C)C2(c3ccc(F)cc3)CC3CCC2C3)[C@H](O)[C@@H](C)O1` (stereo partly specified), the growth was -86.8% (active). With `COc1cccc2c1C(=O)c1c(O)c3c(c(O)c1C2=O)C[C@](O)(C(=O)CO)C[C@H]3O[C@@H]1C[C@@H](NC(=O)CCCCCN(C)C2(c3ccc(F)cc3)CC3CCC2C3)[C@H](O)[C@@H](C)O1` (stereo partly specified) the growth was -41.3% (active).
